DT40 TDP1 no CPT: qHTS for Inhibitors of human tyrosyl-DNA phosphodiesterase 1 (TDP1): qHTS in cells in absence of CPT. DT40 Tdp1-/- hTDP1 cells, no CPT, ATP luminescence, 48 h. Potency, µM (highest dose often 46.2 µM), actives largely listed as inhibitors. 15% of 420,000 active. AID 686978, 2013; note: nearly all actives have a fitted effect of over 55% in size
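Compound effects on proliferation are scored in DT40 Tdp1-/-;hTDP1 cells in the absence of CPT. ATP levels (CellTiter-Glo luminescence) are recorded after a ≥48 hr, 37 °C incubation.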
HepG2 tox: qHTS for Inhibitors of TGF-b: Cytotox Counterscreen. 0.76% of 410,000 active. Potency, µM (highest dose often 46.1 µM), most hits filed as cytotoxic. HepG2 CAGA-GFP viability, ATP luminescence, 18 h. AID 588856, 2011
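HepG2 CAGA-GFP cells (1000/well, DMEM with 1% FBS) received compound, then TGF-beta at 500 pg/mL final, and were incubated 18 hours at 37 degrees C. Viability was read by CellTiter-Glo luminescence. Media-only wells were set as complete cell-killing and DMSO as no toxicity.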
IL-1B inflam inh: qHTS for Inhibitors of Inflammasome Signaling: IL-1-beta AlphaLISA Primary Screen. 4.7% of 360,000 active. AID 743279, 2014. activity change, % at 57.5 µM. THP-1 LPS/ATP IL-1B secretion, AlphaLISA, 16 h; hits give low values; in the data active = activity change below about -50%; inconclusive = mostly about -30% to -49%
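Secreted IL-1B measured by AlphaLISA bead assay after 16 h compound exposure of THP-1 cells; compounds (final up to 57.5 uM) added 1 h before LPS (250 ng/mL) and ATP (1.25 mM) stimulation; lower signal means less secretion.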
TDP1 cell CPT: qHTS for Inhibitors of human tyrosyl-DNA phosphodiesterase 1 (TDP1): qHTS in cells in presence of CPT | chicken DT40 Tdp1-/-;hTDP1 cells + 20 nM CPT, ATP luminescence, 48 h | Potency, µM (doses to about 46.2 µM), most hits filed as inhibitors | 12% of 420,000 active | AID 686979, 2013; note: nearly all actives have a fitted effect of over 55% in size
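Chicken DT40 Tdp1-/- cells stably complemented with human TDP1 were seeded at 400 cells/well in medium containing 20 nM camptothecin, exposed to pin-transferred compounds, and grown at 37 °C for at least 48 hr. Viability was read as ATP luminescence.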
TGFb SMAD3 inh: qHTS for Inhibitors of TGF-b | HepG2 CAGA-GFP TGF-b/SMAD3 reporter, GFP fluorescence, 18 h; TGF-beta stimulated, 500 pg/mL final | Potency, µM (series often up to 46.1 µM), most hits filed as inhibitors | 1.2% of 410,000 active; note: nearly all actives have a fitted effect of over 65% in size
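Using HEPG2 CAGA-GFP reporter cells at 1000 cells/well, we pinned test compounds, stimulated with recombinant TGF-beta (500 pg/mL final) and measured total well GFP after 18 h.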
S-ASM inh: Inhibitors of Secretory Acid Sphingomyelinase (S-ASM): qHTS; Sphingomyelin phosphodiesterase (Homo sapiens), P17405; placental ASM, HMU-PC fluorogenic substrate, 60 min; Potency, µM (top dose mostly 57.5 µM), hits mostly inhibitors; 0.006% of 340,000 active; AID 504937, 2011
Target sequence (P17405 47-631 limits assumed): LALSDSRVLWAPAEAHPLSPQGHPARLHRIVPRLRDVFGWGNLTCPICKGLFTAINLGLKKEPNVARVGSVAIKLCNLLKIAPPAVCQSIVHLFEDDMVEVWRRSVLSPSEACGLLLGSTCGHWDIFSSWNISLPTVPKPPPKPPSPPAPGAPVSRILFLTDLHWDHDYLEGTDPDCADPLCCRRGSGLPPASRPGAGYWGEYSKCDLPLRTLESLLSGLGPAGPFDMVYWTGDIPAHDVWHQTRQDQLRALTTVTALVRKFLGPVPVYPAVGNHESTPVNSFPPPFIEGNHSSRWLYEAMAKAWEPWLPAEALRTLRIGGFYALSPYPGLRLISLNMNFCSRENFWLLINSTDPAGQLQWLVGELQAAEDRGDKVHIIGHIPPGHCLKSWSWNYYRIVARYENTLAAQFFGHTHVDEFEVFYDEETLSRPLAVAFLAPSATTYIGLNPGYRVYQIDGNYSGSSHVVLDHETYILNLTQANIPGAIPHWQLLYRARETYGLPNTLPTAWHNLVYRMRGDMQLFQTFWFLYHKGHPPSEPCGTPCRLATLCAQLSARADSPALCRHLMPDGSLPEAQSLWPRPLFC
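Steps: dispense placental human ASM, pin compound, wait 10 min at room temperature, add HMU-PC0 substrate at 9 uM final, incubate 60 min at 37 °C, add stop solution raising pH to 10, read fluorescence.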
Hits are given with their value; 0 = inactive; ? = inconclusive; - = not tested or not shown; [ ] = remark or other dose. A selection: hits, their analogues and other compounds. The true share with any hit is near 19%. Unless noted, calls come from the whole dose curve; as a rule, active = well fitted curve in the direction sought with a large enough effect; inconclusive = small, poorly fitted or top-dose-only effect, or another doubt; inactive = no such curve, though single readings can be large; an effect the other way counts as inactive or inconclusive.

SMILES	DT40 TDP1 no CPT	HepG2 tox	IL-1B inflam inh	TDP1 cell CPT	TGFb SMAD3 inh	S-ASM inh
O=C(N/N=C/c1ccccc1)c1ccc(N2CCCC2=O)cc1	0	0	0	0	?	0
Cc1ccc(S(=O)(=O)N2CCCCC2)cc1NC(=O)c1c(-c2ccccc2)noc1C	0	0	0	0	0	0
O=C1c2ccccc2C(O)N1CCN1CCOCC1 (stereo not given)	0	0	0	0	0	0
O=C(Nc1ccc(Br)cc1)NC1CCCCCCC1	?	0	-90.2	?	?	0
O=Cc1ccc(O)c(O)c1	0	0	-57	0	0	0
Cc1ccc2c(c1)nnn2C1CCN(CC(=O)Nc2ccc3c(c2)OCCO3)CC1	0	0	0	0	0	0
CC(=O)c1ccc(NS(=O)(=O)c2ccc(C(C)(C)C)cc2)cc1	?	0	0	?	?	0
O=C(O)C1C2CCC(CC2)C1C(=O)N1CCN(Cc2ccc(F)cc2)CC1 (stereo not given)	0	0	0	0	0	0
COc1ccccc1CNC(=O)c1ccc(CS(=O)(=O)c2c(Cl)cccc2Cl)o1	?	0	-	?	0	-
Oc1ccccc1Nc1nc(-c2ccccc2)c2cc(Cl)ccc2n1	?	0	-	?	0	-
Cc1ccc(-c2nc3c(c(=O)[nH]c(=O)n3CC(C)C)n2CC(C)C)cc1[N+](=O)[O-]	29µM	0	0	?	?	0
CC(C)(C)c1ccc(OCC(=O)Nc2ccncc2)c(Br)c1	7.3µM	0	0	8.2µM	?	0
Cc1ccc(NC(=O)c2c(C(F)(F)F)nn(C)c2SCc2ccc(Cl)cc2)cc1C	23µM	0	0	26µM	?	0
CCOC(=O)c1csc(NC(=O)c2cc(OC)c(OC)c(OC)c2)n1	?	0	-53.9	?	0	0
Cc1cc(Br)ccc1SCC(=O)OCC(O)=C(C#N)c1nc2ccccc2[nH]1	4.61µM	0	-102.0	4.61µM	0	0
O=C(CNS(=O)(=O)c1ccc(F)cc1)Nc1ccc(C(F)(F)F)cc1	18µM	0	0	18µM	0	0
CN(C)C(=O)CCc1ccc2c3c([nH]c2c1)[C@]1(C)[C@@H](C(=O)N2CCOCC2)C[C@H](CC(=O)NCc2cccc(C(F)(F)F)c2)C(=O)N1CC3	?	0	0	16.4µM	0	0
CC1CCCN(c2nc3c(c(=O)n(C)c(=O)n3C)n2CCSc2nc3ccccc3o2)C1 (stereo not given)	21µM	0	0	23µM	0	0
CCCn1c(N)c(N(CCOC)C(=O)c2ccc(Cl)c([N+](=O)[O-])c2)c(=O)[nH]c1=O	0	0	0	0	0	0
COc1ccccc1/C=C/C=N/n1c(C2CCCCC2)n[nH]c1=S	16.4µM	0	0	?	0	0
O=C(Nc1ccc(C(F)(F)F)cc1)c1ccccc1	0	0	0	0	?	0
C=CCc1cccc(CNc2nc3ccccc3n2C(C)C)c1O	?	0	0	?	13µM	0
